Bioassay records (PubChem BioAssay)
HCV inhibitor: qHTS Assay for Inhibitors of Hepatitis C Virus (HCV) | Huh7.5.1 HCVcc-Cre infection, luciferase reporter, 44 h | Potency, µM (doses to about 41.8 µM), without a hit: at the top dose activity change, negative = inhibition, usual class: inhibitors | 340,000 compounds, 3.4% hits; active = well fitted inhibition curve with a large enough effect; inconclusive = small, poorly fitted or top-dose-only effect, or another doubt; inactive = no such curve, though single readings can be large or run the other way; note: potency is the fitted concentration of half-maximal effect; % is set by controls: 0 for no effect and ±100 for the full control effect
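HCVcc-Cre virus at an moi near 0.5 was added right after compound to cells cultured 4 h from seeding (1,000 cells/well). Luciferase activity was determined 44 h later, 15 min after substrate addition at RT.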
Cycloheximide cs: Cycloheximide Counterscreen for Small Molecule Inhibitors of Shiga Toxin. cell reporter, cycloheximide protein synthesis inhibition counterscreen. 300,000 compounds, 12% hits. max response, %; in the data active = max response mostly above about 13%, no sharp cut-off; inactive = mostly below about 14%; note: read at 38.3 µM for the half of the compounds with a filed dose; 0% is about no effect
Lassa entry inh: qHTS for Inhibitors of binding or entry into cells for Lassa Virus; Lassa virus pseudotype entry inhibition, cell reporter; Potency, µM (titrated, usually from 37.9 µM), inactives show at the top dose activity change, negative = inhibition, actives largely listed as inhibitors; 300,000 compounds, 1.2% hits; calls by dose curve; tested in HEK293 cells; note: potency is the fitted concentration of half-maximal effect; % is set by controls: 0 for no effect and ±100 for the full control effect; nearly all actives have a fitted effect of over 50% in size
FMDV antiviral: High Throughput Screening for Foot and Mouth Disease Virus Antivirals; Potency, µM (top dose mostly 57.9 µM), inactives show top-dose activity change, negative = inhibition, hits mostly inhibitors; AID 1159524, 2015; FMDV antiviral cell-based qHTS; 410,000 compounds, 1.2% hits; calls by dose curve; tested in HEK293T cells; note: read-out not given here; potency is the fitted concentration of half-maximal effect; % is set by controls: 0 for no effect and ±100 for the full control effect; nearly all actives have a fitted effect of over 45% in size
MARV entry inh: qHTS for inhibitors of binding or entry into cells for Marburg Virus. Marburg virus pseudotyped entry inhibition, cell reporter. 300,000 compounds, 1.8% hits. Potency, µM (series often up to 37.8 µM), for the others: at the top dose activity change, negative = inhibition, hits mostly inhibitors. AID 540276, 2011; calls by dose curve; tested in HEK293 cells; note: potency is the fitted concentration of half-maximal effect; % is set by controls: 0 for no effect and ±100 for the full control effect
Shiga inhibitor: A qHTS for Small Molecule Inhibitors of Shiga Toxin; Vero cells, Shiga toxin protein synthesis inhibition reporter; inhibition, % at 38.7 µM; 290,000 compounds, 9.2% hits; AID 2315, 2010; in the data active = inhibition mostly above about 28%, no sharp cut-off; inactive = mostly below about 43%; note: 0% is about no effect
Numbers without * were called inactive; ? = inconclusive; · = no result shown; [ ] = another dose, or the depositor's remark. Hits are enriched below; roughly 13% of the tested compounds scored in any of these assays.

SMILES | HCV inhibitor | Cycloheximide cs | Lassa entry inh | FMDV antiviral | MARV entry inh | Shiga inhibitor
COc1ccc(S(=O)(=O)N2CCC(C(=O)N3CCc4ccccc4C3)CC2)cc1Cl | -9% | 28* | -7% | · | 4% | 23
COc1ccccc1C(=O)NCCC(=O)N1CCCC(C(F)(F)F)C1 (stereo not drawn) | 24% | · | · | -7% | · | ·
COc1ccc(C)cc1NC(=O)CCC(=O)Nc1ccc2nc(N3CCN(C)CC3)cc(C)c2c1 | 10µM* | -2 | -4% | -10% | ? | -3
FC(F)(F)c1cc(Cl)c2nnc(-c3cccnc3)n2c1 | 10% | -4 | -2%[46.1 µM] | -3% | 17%[46.1 µM] | -5
C=CCn1c(SCCOC)nc2c1c(=O)[nH]c(=O)n2C | 10% | -4 | · | ? | · | 2
Cc1sc2nc(SCC(=O)N3CC(C)OC(C)C3)n(C)c(=O)c2c1C (stereo not drawn) | -30% | -2 | -23% | -24% | -14% | 14
O=C(CN1CCCCCC1)Nc1ccccc1OC(F)F | 6% | -3 | ? | -7% | ? | 7
COc1cc(NC(=O)c2cc3c(CO)cnc(C)c3oc2=Nc2cccc(C(N)=O)c2)cc(OC)c1 | 6% | -7 | · | -14% | · | -9
CCc1ccc(C(=O)COC(=O)c2cccc(N3C(=O)c4c(C)nc5ccccc5c4C3=O)c2)cc1 | -18% | 56* | ? | 24% | ? | 103*
COc1cccc(NC(=O)c2c(C)nn(-c3ccccc3)c2Cl)c1 | -24% | 19* | · | 23% | · | 31
CCCCn1c(O)c(C(CC)=NCc2cc(OC)cc(OC)c2)c(=O)[nH]c1=O | 13µM* | 1 | ? | ? | -2% | -11
CCc1nc2oc3ccccc3c(=O)c2cc1C(=O)OC | ? | 24* | -7% | 70% | ? | 51*
Cc1ccccc1C(=O)N1CCN(c2ccc(NC(=O)c3cccnc3)cc2)CC1 | 1% | -3 | ? | ? | 5% | -9
CCn1nnnc1SCC(=O)c1cc(Cl)ccc1OC | -21% | -4 | · | 10% | · | 12
CCOC(=O)c1c(-c2ccccc2)csc1NC(=O)c1nc(S(=O)(=O)CC)ncc1Cl | · | · | -17%[46.1 µM] | 14µM* | ? | ·
Cc1cc(C)n(-c2ccc(C(=O)Nc3cccc(S(=O)(=O)N4CCCC4)c3)cc2)n1 | ? | -1 | ? | -23% | ? | -13
O=C(COc1ccc(C2SCCS2)cc1)Nc1ccc(Cl)cc1 | -2% | 8 | ? | -24% | -1%[46.1 µM] | 17
Nc1cc(=O)[nH]c(SCC(=O)N2N=C(c3ccc4ccccc4c3)CC2c2ccccc2)n1 (stereo not drawn) | ? | -2 | ? | -19% | ? | -5
O=C(Nc1ccc(Cc2ccncc2)cc1)C1CCC(N2C(=O)C3CC=CCC3C2=O)CC1 (stereo not drawn) | ? | 1 | -19% | · | -11% | -17
CCOC(=O)c1ccc(NC(=O)c2cccc(C)c2[N+](=O)[O-])cc1 | ? | 20* | ? | 43% | ? | 52*
CCCc1ccc(-c2cc(C(=O)N3CCN(c4ccccn4)CC3)c3ccccc3n2)cc1 | ? | 49* | · | ? | · | 31
Cc1ccc(C)c(SCC(=O)Nc2oc(C)c3c(C)n[nH]c(=O)c23)c1 | 4% | · | 21% | -26% | 10% | ·
Cc1ccc(Cn2c(SCC(=O)N3CC(=O)Nc4ccccc43)nc3ccccc3c2=O)cc1 | 10µM* | 7 | ? | -18% | ? | -4
CC(/C=N/NC(=O)c1ccc2nc(C)[nH]c2c1)=C\c1ccccc1 | -19% | 14 | 5% | 4% | 18% | 16
O=C(Nc1nnc(C2CC2)s1)c1cc2c(s1)CCCCCC2 | · | 9 | · | · | · | -4
SMILES | HCV inhibitor | Cycloheximide cs | Lassa entry inh | FMDV antiviral | MARV entry inh | Shiga inhibitor
CCCCCn1c(=O)[nH]c2cc(C(=O)N3CCN(c4cccc(C)c4)C(C)C3)ccc2c1=O (stereo not drawn) | · | · | ? | 16µM* | ? | ·
Cc1nc2cc(NC(=O)Nc3ccc(Br)cc3)ccc2o1 | ? | 47* | ? | 9% | ? | 99*
O=C(c1cc(COc2ccc3ncccc3c2)on1)N1CCCC1 | 7.1µM* | 33* | -10% | -23% | ? | 40*
N#Cc1cccc(C(=O)Nc2cccc(S(=O)(=O)N3CCCC3)c2)c1 | -18% | 7 | -17%[46.1 µM] | -29% | ? | 3
CCOC(=O)c1cnc(-c2cccc(OC)c2)[nH]c1=O | 3% | 15* | 1% | 35% | 1% | 12
Cc1ccc2[nH]c(=O)c(C3C(C#N)=C(N)Oc4c3ccc3cccnc43)cc2c1 (stereo not drawn) | 10µM* | -3 | ? | ? | ? | -5
COc1ccccc1-c1ncn(Cc2cccc(-c3ccccc3)c2)c1CC(C)C | · | · | · | 28µM* | · | ·
COc1ccc2sc(-c3ccccc3OC)c(C#CCCO)c2c1 | ? | · | · | -12% | · | ·
O=C1c2ccc3c4c(ccc(c24)C(=O)N1c1cccc(O)c1)C(=O)N(c1cccc(O)c1)C3=O | 5µM* | -4 | · | ? | -1% | 3
Cc1ccc2c(c1C)-c1c(ccc(C)c1C)C(=O)C2=O | 11µM* | · | ? | 28µM* | ? | ·
CN(C)c1ccc(/C=N/OC(=O)Nc2ccccc2)cc1 | -12% | 37* | ? | -36% | ? | 52*
CCOC(=O)c1ccc(N(CC2CO2)S(=O)(=O)c2ccc(C)cc2)cc1 (stereo not drawn) | 2% | · | ? | 1% | -13%[46.1 µM] | ·
Cc1ccc2cc(CCNS(=O)(=O)c3ccc(Cl)cc3)c(=O)[nH]c2c1C | -14% | -2 | 9% | -26% | ? | -4
N#Cc1ccccc1S(=O)(=O)N1CCN(CC(=O)Nc2ccnn2C2CCCC2)CC1 | -5% | · | 7% | -25% | 2% | ·
O=C(CCl)Nc1cn(-c2ccccc2)nc1-c1ccccc1 | 2.8µM* | 39* | 4.1µM* | 20µM* | 16µM* | 37
O=C(c1ccco1)N1CCN(c2ncnc3c2[nH]c2ccc(Br)cc23)CC1 | 11µM* | 2 | ? | ? | ? | -4
Nc1ccc(Cl)c(-c2nc3ncccc3o2)c1 | -5% | 43* | ? | 33% | 1% | 59*
O=C(CC(=O)c1ccccc1O)c1ccc(F)cc1 | 32µM* | 49* | ? | 28% | ? | 70*
O=C(CSc1ccccc1C(=O)O)Nc1ccc2c(c1)OCO2 | 5% | · | · | -4% | · | ·
Cc1ccc2nc(-c3cccc(-c4cccc(Cl)c4)c3)c(NCc3ccccc3)n2c1 | -19% | · | · | 35µM* | · | ·
Cc1ccccc1NC(=S)NC(=O)CCc1ccccc1 | -13% | 17* | -7% | 5% | 2% | 18
CCc1c2c(nc3ccc(OC(=O)N4CCC(N5CCCCC5)CC4)cc13)-c1cc3c(c(=O)n1C2)COC(=O)[C@]3(O)CC | -13% | · | · | 0% | · | ·
CC(C)C(=O)Nc1ccc2c(c1)nc1n2CCSC1 | 4% | 19 | 10% | 33% | ? | 40*
CCCCC(=O)NC(c1ccc(OC)cc1)c1ccc2cccnc2c1O (stereo not drawn) | · | · | · | -19% | · | ·
COc1ccc(CCC(C)Nc2cccc(F)c2)cc1 (stereo not drawn) | -20% | 18* | -2% | -11% | 7% | 13
